# Compound activity (PubChem)
# GALK inhibitor: qHTS Assay for Inhibitors of Human Galactokinase (GALK); P51570; Purified GALK, Kinase-Glo residual ATP luminescence; Potency, µM (series often up to 57.5 µM), for the others: top-dose activity change, negative = inhibition, usual class: inhibitors; actives 0.007% (n = 270,000); AID 1868, 2009
#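 Kinase-Glo Plus luminescence measured ATP left after a 1 h room-temperature reaction. The reaction used 5 nM GALK, 100 uM galactose and 35 uM ATP at pH 8.0 (20 mM HEPES, 5 mM MgCl2, 60 mM NaCl, 1 mM DTT, 0.01% BSA).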
# Eya2 inh: qHTS Assay for Inhibitors of the Phosphatase Activity of Eya2; Protein phosphatase EYA2 (Homo sapiens), O00167; recombinant Eya2, OMFP fluorescence dephosphorylation (OMFP is methylfluorescein phosphate); Potency, µM (titrated, usually from 76.9 µM), inactives show at the highest dose activity, negative = inhibition, most hits filed as inhibitors; actives 0.006% (n = 330,000); AID 488837, 2010
# Target sequence (O00167 whole entry, looked up): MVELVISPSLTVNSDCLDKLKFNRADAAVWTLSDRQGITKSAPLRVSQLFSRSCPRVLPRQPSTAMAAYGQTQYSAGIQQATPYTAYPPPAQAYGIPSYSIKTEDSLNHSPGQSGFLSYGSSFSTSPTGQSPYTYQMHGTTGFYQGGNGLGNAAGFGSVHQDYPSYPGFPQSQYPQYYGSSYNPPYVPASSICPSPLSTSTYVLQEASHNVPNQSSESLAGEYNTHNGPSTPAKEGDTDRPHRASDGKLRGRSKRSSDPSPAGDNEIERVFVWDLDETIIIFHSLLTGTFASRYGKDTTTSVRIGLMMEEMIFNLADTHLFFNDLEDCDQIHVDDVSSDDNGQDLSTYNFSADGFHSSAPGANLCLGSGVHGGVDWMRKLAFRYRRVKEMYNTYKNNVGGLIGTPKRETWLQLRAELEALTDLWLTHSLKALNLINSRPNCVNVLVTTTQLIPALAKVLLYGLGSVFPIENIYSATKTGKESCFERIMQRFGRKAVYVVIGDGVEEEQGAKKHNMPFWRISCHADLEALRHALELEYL
#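 Eya2 protein (added as 0.2 uM solution) was preincubated with compound for 10 min at ambient temperature in 50 mM HEPES pH 7.5, 50 mM NaCl, 5 uM MgCl2, 0.05% BSA, 1 mM DTT. OMFP (added at 50 uM) then reacted 10 min; fluorescence read at 485/525 nm.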
# RGS4 inhibitor: Inhibitors of Regulator of G Protein Signaling (RGS) 4: qHTS; AID 504845, 2011; Transcreener GDP fluorescence polarization, RGS4-accelerated GTP hydrolysis; actives 0.039% (n = 390,000); Potency, µM (titrated, usually from 114 µM), for inactives: at the highest dose activity change, negative = inhibition, most hits filed as inhibitors; Regulator of G-protein signaling 4 (Homo sapiens), P49798; further: nearly all actives have a fitted effect of over 75% in size
#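 MLSMR compounds (23 nl, pin-transferred) preincubated 10 min at room temperature with a 500nM (2x) first reagent, then RGS4 at 900nM (2x) plus Transcreener GDP mix added; fluorescence polarization (620/688 nm) read before and after 90 min at 30 °C.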
# TrxR1 inh: qHTS Assay for Inhibitors of Mammalian Selenoprotein Thioredoxin Reductase 1 (TrxR1): qHTS. recombinant rTrxR1, NADPH fluorescence consumption, selenite substrate. Potency, µM (top dose mostly 114 µM), inactives show at the highest dose activity change, negative = inhibition, actives largely listed as inhibitors. actives 1% (n = 390,000); further: nearly all actives have a fitted effect of over 65% in size
#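 Rat TrxR1 (90 nM in the dispensed reagent) was pre-reduced with 400 uM NADPH for 5 min at room temperature, then incubated with compound for 15 min. After 400 uM selenite was added, NADPH fluorescence (Ex 340/Em 450 nm) was followed for 8 min.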
# TrxR1 substrate: qHTS Assay for Substrates of Mammalian Selenoprotein Thioredoxin Reductase 1 (TrxR1): qHTS; actives 0.01% (n = 390,000); purified TrxR1 substrate turnover, NADPH consumption readout; Potency, µM (titrated, usually from 114 µM), for inactives: at the highest dose activity change, negative = substrate turnover; AID 588456, 2011; further: nearly all actives have a fitted effect of over 50% in size
#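 Rat TrxR1, dispensed at 90 nM, was prereduced with 400 uM NADPH (final) for 5 min at ~22 deg C, then incubated with compound 15 min before 400 uM selenite. A first-read NADPH fluorescence drop versus no-compound background flagged substrates.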
# USP2a inh: qHTS Assay for Inhibitors of Ubiquitin-specific Protease USP2a Using CHOP2 as the Reporter; USP2 core, Ub-CHOP2 coupled fluorogenic reporter, 485/531; Potency, µM (series often up to 38.3 µM), inactives show at the highest dose activity change, negative = inhibition, usual class: inhibitors; actives 0.01% (n = 330,000); AID 463254, 2010;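 further: plate controls were DMSO wells for no effect and full inhibition by NEM control for full effect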
#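 Deubiquitinase activity read as fluorescence (485/531 nm) after Ub-CHOP2 cleavage activates the enterokinase reporter on its substrate; USP2 core 10nM, Ub-CHOP2 and substrate 25nM each, 30min compound preincubation then 60min RT; data normalized to NEM, curves fitted.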
# * hit, by the source's call; i = inactive; ? = inconclusive; . = no result given; ! = a repeat was not active; [ ] = remark or other dose. This is a sample that favours compounds with a hit; in the whole collection about 1% have one here. The call rests on the fitted dose curve; in most records, active means well fitted curve in the direction sought with a large enough effect; inconclusive means small, poorly fitted or top-dose-only effect, or another doubt; inactive means no such curve, though single readings can be large; an effect the other way counts as inactive or inconclusive. Unless noted, on the % scale 0 is the no-effect control and ±100 the full control effect; potency means the concentration at half of the fitted maximal effect.
SMILES,GALK inhibitor,Eya2 inh,RGS4 inhibitor,TrxR1 inh,TrxR1 substrate,USP2a inh
CC(=O)N(C1=C(N)C(=O)c2ccccc2C1=O)C(C)C,0.0%,0.9%,-2.5%,79.4µM*,2.7%,10.1%
CCc1ccc2oc(-c3ccc(C)c(NC(=O)COc4ccccc4Cl)c3)nc2c1,.,.,.,19.2%,3.0%,.
Cc1ccc(-n2c(CCC(=O)O)ccc2-c2cccs2)cc1,-4.3%,-9.3%,?,?,8.1%,-1.4%
COc1ccccc1CCN1COc2c(cc3c(C)c(C)c(=O)oc3c2C)C1,.,.,-21.5%,89.1µM*,587.0%,.
CC(C)(C)n1ncc2c(=O)n(Cc3cccc(C#N)c3)cnc21,.,.,.,10.0%,-5.2%,.
CCCS(=O)(=O)c1c(S(=O)(=O)CCC)c2c3ccccc3ccn2c1C(=O)OC,0.2%,3.1%,-17.9%,-2.5%,24.7%,-1.8%
CCCCN1CC[C@H]2C=CC[C@@H](C(=O)NC3CCCCC3)[C@H]2C1=O,.,.,.,6.7%,-0.7%,.
Cc1nc([N+](=O)[O-])cn1CC(O)c1ccc2c(c1)OCCO2 (stereo not drawn),.,.,.,11.9%,-3.1%,.
Cc1cccc(C)c1NC(=O)CSc1nnc(-c2ccco2)c(-c2ccco2)n1,-0.7%,-13.3%,?,3.16µM*,3.8%,-21.5%
Cc1nc(NC(=O)COC(=O)[C@@H](NC(=O)c2ccco2)C(C)C)c(Cl)cc1Cl,.,-23.5%,-15.9%,-7.1%,6.9%,8.1%
CSc1nnc(N2C(=O)C(O)=C(C(=O)c3ccco3)C2c2ccccc2F)s1 (stereo not drawn),2.3%,-2.2%,-0.5%,7.94µM*,-7.7%,2.1%
O=C(CN1C(=O)NC2(CCCCC2)C1=O)Oc1ccc2c(C(F)(F)F)cc(=O)oc2c1,.,9.6%,10.9%,39.8µM*,8.6%,5.9%
CCOC(=O)c1ccccc1Nc1cn(C(C)=O)c2ccccc12,-1.7%,8.0%,-28.9%,?,7.4%,3.2%
Cc1ccc(/C=[N+](\[O-])c2ccc(N(C)C)cc2)c2nsnc12,8.5%,-10.0%,?,22.4µM*,-14.4%,-0.7%
COc1ccccc1N(C(=O)CCl)c1cn(C(C)=O)c2ccccc12,4.4%,-4.5%,21.2%,3.98µM*,-9.3%,-1.0%
O=C(CCNc1ccc(F)c(Cl)c1)c1ccco1,-2.9%,5.7%,21.6%,?,11.8%,-0.4%
O=C(O)c1ccccc1SC1CC(=O)N(C2CCCCC2)C1=O (stereo not drawn),-0.8%,-9.6%,-5.4%,79.4µM*,2.7%,-1.7%
COc1ccc(S(=O)(=O)Cc2ccc(C(=O)N3CCOCC3)o2)cc1,1.1%,-5.2%,-39.1%,35.5µM*,4.2%,2.0%
CC(=O)NS(=O)(=O)c1ccc(NC(=O)/C=C/c2ccco2)cc1,2.5%,5.0%,-16.6%,-4.3%,-6.0%[57.1 µM],-0.1%
Cn1cc(/C=C/c2ccc3ccccc3n2)c2ccccc21,.,.,.,-13.3%,0.4%,.
CCc1sc(C(C2C(=O)CC(C)(C)CC2=O)C2C(=O)CC(C)(C)CC2=O)cc1[N+](=O)[O-],1.5%,13.0%,-131.6%,1.78µM*,-1.6%[57.1 µM],1.5%
Nc1cc(OC(=O)c2ccco2)nn1S(=O)(=O)c1ccc(F)cc1,1.4%,-19.1%,?,7.08µM*,-3.7%[57.1 µM],1.4%
O=C(COC(=O)c1cc([N+](=O)[O-])ccc1Cl)NC1CCCC1,8.2%,-2.8%,13.0%,?,-8.3%,1.7%
